Experimental data as given in PubChem BioAssay (EPA / NIEHS).
Calls of active or inactive are those of the source. The calls were made as follows: active = hit-call score of the fitted dose curve at least 0.9, where 1 is the maximum; inactive = score below 0.9.

Tests used:
Conditions in all cases: mRNA level, 48 h; actives raise or lower the signal
[1] = read-out: DNA damage-inducible transcript 3 (DDIT3), DDIT3 (gene 1649); assay: LTEA_HepaRG_DDIT3: Life Technologies and Expression Analysis (LTEA) Assay for DNA damage-inducible transcript 3 (DDIT3) using HepaRG (AID 2283488)
How it was run: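 Differentiated human HepaRG cells in serum-free induction medium were exposed in duplicate for 48 h to 8 concentrations (top 100 uM, half-log steps, 0.5% DMSO). DDIT3 mRNA measured by TaqMan qRT-PCR, normalized to ACTB/GAPDH/POLR2A; bidirectional fit versus DMSO.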

[2] = read-out: Pro-epidermal growth factor (Homo sapiens) (UniProt P01133); assay: LTEA_HepaRG_EGF: Life Technologies and Expression Analysis (LTEA) Assay for Epidermal growth factor (EGF) using HepaRG (AID 2283489)
How it was run: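 Concentration-response mRNA assay: HepaRG cells dosed 48 h (max 100 uM, 0.5% DMSO), EGF measured by qRT-PCR and normalized to ACTB/GAPDH/POLR2A.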

[3] = read-out: Early growth response protein 1 (EGR1) transcription factor, EGR1 (gene 1958); assay: LTEA_HepaRG_EGR1: Life Technologies and Expression Analysis (LTEA) Assay for Early growth response protein 1 (EGR1) transcription factor using HepaRG (AID 2283490)
How it was run: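 Differentiated human HepaRG cells in serum-free induction medium were exposed in duplicate for 48 h to eight concentrations (top 100 uM, half-log steps) in 0.5% DMSO. EGR1 mRNA was quantified by qRT-PCR, normalized to ACTB, GAPDH and POLR2A, and fitted bidirectionally versus DMSO.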

[4] = read-out: Ezrin (EZR), EZR (gene 7430); assay: LTEA_HepaRG_EZR: Life Technologies and Expression Analysis (LTEA) Assay for Ezrin (EZR) using HepaRG (AID 2283491)
How it was run: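 Gain or loss of EZR mRNA is scored relative to 0.5% DMSO in human HepaRG cultures treated 48 h with test chemicals in duplicate, eight half-log concentrations from 100 uM.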

[5] = read-out: Cytochrome P450 3A7 (Homo sapiens) (UniProt P24462); assay: LTEA_HepaRG_CYP3A7: Life Technologies and Expression Analysis (LTEA) Assay for CYP3A7 using HepaRG (AID 2283492)
How it was run: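 qRT-PCR of CYP3A7 in HepaRG lysates after 48 h treatment; concentration-response (8 points, max 100 uM) analysed bidirectionally relative to 0.5% DMSO controls.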

CYP3A5 (gene 1577) = assay: LTEA_HepaRG_CYP3A5: Life Technologies and Expression Analysis (LTEA) Assay for CYP3A5 using HepaRG (AID 2283493)
How it was run: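 Differentiated HepaRG cells in serum-free induction medium were dosed 48 h with test chemicals (8-point half-log series, top 100 uM, 0.5% DMSO, duplicate). CYP3A5 mRNA measured by qRT-PCR, normalized to ACTB, GAPDH, POLR2A; bidirectional fit versus DMSO.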

[6] = read-out: Fatty Acid-Binding Protein 1 (FABP1), FABP1 (gene 2168); assay: LTEA_HepaRG_FABP1: Life Technologies and Expression Analysis (LTEA) Assay for Fatty Acid-Binding Protein 1 (FABP1) using HepaRG (AID 2283494)
How it was run: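 Differentiated human HepaRG cells were exposed in duplicate for 48 h in serum-free induction medium to 8-point half-log concentration series topping at 100 uM in 0.5% DMSO. FABP1 mRNA measured by TaqMan qRT-PCR, normalized to ACTB/GAPDH/POLR2A; bidirectional fit versus DMSO.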

[7] = read-out: Cytochrome P450 4A22 (Homo sapiens) (UniProt Q5TCH4); assay: LTEA_HepaRG_CYP4A22: Life Technologies and Expression Analysis (LTEA) Assay for Cytochrome P450 4A22 (CYP4A22) using HepaRG (AID 2283495)
How it was run: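 Concentration-response (8 points, max 100 uM, 0.5% DMSO) in human HepaRG liver cells after 48 h exposure. CYP4A22 mRNA by TaqMan qRT-PCR with housekeeping-gene normalization.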

[8] = read-out: Cytochrome P450 7A1 (Homo sapiens) (UniProt P22680); assay: LTEA_HepaRG_CYP7A1: Life Technologies and Expression Analysis (LTEA) Assay for Cytochrome P450 7A1 (CYP7A1) using HepaRG (AID 2283496)
How it was run: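 Gene expression endpoint in human HepaRG liver cells treated for 48 h with test chemicals (up to 100 uM, 0.5% DMSO). Values come from bidirectional concentration-response fitting versus DMSO.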

[9] = read-out: Glutathione S-Transferase (GSTA2), GSTA2 (gene 2939); assay: LTEA_HepaRG_GSTA2: Life Technologies and Expression Analysis (LTEA) Assay for Glutathione S-Transferase (GSTA2) using HepaRG (AID 2283497)
How it was run: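 Human HepaRG cells, plated 48 h, then exposed in serum-free induction medium for 48 h to eight half-log concentrations up to 100 uM in 0.5% DMSO, duplicate. GSTA2 mRNA by qRT-PCR, normalized to ACTB/GAPDH/POLR2A; bidirectional fit versus DMSO.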

[10] = read-out: Glutamate-cysteine ligase catalytic (GCLC), GCLC (gene 2729); assay: LTEA_HepaRG_GCLC: Life Technologies and Expression Analysis (LTEA) Assay for Glutamate-cysteine ligase catalytic (GCLC) using HepaRG (AID 2283498)
How it was run: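 Differentiated human HepaRG cells, plated 48 h then switched to serum-free induction medium, were exposed in duplicate for 48 h to 8 half-log concentrations topping at 100 uM in 0.5% DMSO. GCLC mRNA was quantified by qRT-PCR against ACTB, GAPDH and POLR2A.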

[11] = read-out: growth arrest and DNA damage 45 (GADD45G), GADD45G (gene 10912); assay: LTEA_HepaRG_GADD45G: Life Technologies and Expression Analysis (LTEA) Assay for growth arrest and DNA damage 45 (GADD45G) using HepaRG (AID 2283499)
How it was run: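 Concentration-response in HepaRG: 48 h dosing, 0.5% DMSO, highest level 100 uM. GADD45G expression by qRT-PCR, normalised to endogenous controls; bidirectional fit to DMSO.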

[12] = read-out: Glutamate-cysteine ligase regulatory (GCLM), GCLM (gene 2730); assay: LTEA_HepaRG_GCLM: Life Technologies and Expression Analysis (LTEA) Assay for Glutamate-cysteine ligase regulatory (GCLM) using HepaRG (AID 2283500)
How it was run: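 Differentiated human HepaRG cells exposed 48 h in serum-free induction medium to 8-point half-log concentrations (top 100 uM, 0.5% DMSO), in duplicate. GCLM mRNA quantified by qRT-PCR, normalized to ACTB, GAPDH, POLR2A; bidirectional fitting versus DMSO.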

[13] = read-out: Glutathione S-transferase M3 (GSTM3), GSTM3 (gene 2947); assay: LTEA_HepaRG_GSTM3: Life Technologies and Expression Analysis (LTEA) Assay for Glutathione S-transferase M3 (GSTM3) using HepaRG (AID 2283501)
How it was run: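 Expression of GSTM3 is determined by qRT-PCR in human liver HepaRG cells treated 48 h with an 8-point half-log range from 100 uM in 0.5% DMSO.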

[14] = read-out: Heat shock 70 kDa protein 1 (HSPA1A), gene 3303; assay: LTEA_HepaRG_HSPA1A: Life Technologies and Expression Analysis (LTEA) Assay for Heat shock 70 kDa protein 1 (HSPA1A) using HepaRG (AID 2283502)
How it was run: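 Differentiated human HepaRG cells in serum-free induction medium were exposed in duplicate for 48 h to eight concentrations (top 100 uM, half-log steps, 0.5% DMSO). HSPA1A mRNA was quantified by qRT-PCR, normalized to ACTB, GAPDH and POLR2A, and fitted bidirectionally against DMSO.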

[15] = read-out: Hypoxia-inducible factor 1-alpha (Homo sapiens) (UniProt Q16665); assay: LTEA_HepaRG_HIF1A: Life Technologies and Expression Analysis (LTEA) Assay for Hypoxia-inducible factor 1 (HIF1A) Trancription factor using HepaRG (AID 2283503)
How it was run: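 HepaRG, 48 h exposure, 8-pt half-log series from 100 uM, 0.5% DMSO vehicle, duplicates. Readout: HIF1A transcript by qRT-PCR (Fluidigm array), housekeeping-normalised. Bidirectional curve fit vs DMSO baseline.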

[16] = read-out: 3-Hydroxy-3-Methylglutaryl-CoA Synthase 2 (HMGCS2), HMGCS2 (gene 3158); assay: LTEA_HepaRG_HMGCS2: Life Technologies and Expression Analysis (LTEA) Assay for 3-Hydroxy-3-Methylglutaryl-CoA Synthase 2 (HMGCS2) using HepaRG (AID 2283504)
How it was run: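 This steatosis marker was read as HMGCS2 mRNA change in HepaRG cells treated 48 h with up to 100 uM chemical. Normalisation used housekeeping genes; activity in either direction was fitted relative to 0.5% DMSO vehicle.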

HGF (gene 3082) = assay: LTEA_HepaRG_HGF: Life Technologies and Expression Analysis (LTEA) Assay for Hepatocyte Growth Facto (HGF) using HepaRG (AID 2283505)
How it was run: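 Using HepaRG monolayers kept in 0.5% DMSO, chemicals were tested in duplicate over eight half-log concentrations from 100 uM for 48 h. Endpoint: HGF mRNA change relative to DMSO, normalized to ACTB/GAPDH/POLR2A.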

[17] = read-out: Insulin Like Growth Factor 1 (IGF1), IGF1 (gene 3479); assay: LTEA_HepaRG_IGF1: Life Technologies and Expression Analysis (LTEA) Assay for Insulin Like Growth Factor 1 (IGF1) using HepaRG (AID 2283506)
How it was run: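 Differentiated human HepaRG cells were dosed for 48 h in serum-free induction medium with 0.5% DMSO, eight half-log concentrations up to 100 uM, in duplicate. IGF1 mRNA was quantified by qRT-PCR normalized to ACTB, GAPDH, POLR2A; bidirectional fitting versus DMSO.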

[18] = read-out: Intercellular Adhesion Molecule 1 (ICAM1), ICAM1 (gene 3383); assay: LTEA_HepaRG_ICAM1: Life Technologies and Expression Analysis (LTEA) Assay for Intercellular Adhesion Molecule 1 (ICAM1) using HepaRG (AID 2283507)
How it was run: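 Using the human liver line HepaRG, compounds are tested in duplicate over 48 h at concentrations up to 100 uM. Expression is determined by TaqMan qRT-PCR, normalized to endogenous controls, and analysed relative to 0.5% DMSO vehicle.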

Measured: outcome

Sequence of Cytochrome P450 3A7 (Homo sapiens) (P24462 whole entry, looked up): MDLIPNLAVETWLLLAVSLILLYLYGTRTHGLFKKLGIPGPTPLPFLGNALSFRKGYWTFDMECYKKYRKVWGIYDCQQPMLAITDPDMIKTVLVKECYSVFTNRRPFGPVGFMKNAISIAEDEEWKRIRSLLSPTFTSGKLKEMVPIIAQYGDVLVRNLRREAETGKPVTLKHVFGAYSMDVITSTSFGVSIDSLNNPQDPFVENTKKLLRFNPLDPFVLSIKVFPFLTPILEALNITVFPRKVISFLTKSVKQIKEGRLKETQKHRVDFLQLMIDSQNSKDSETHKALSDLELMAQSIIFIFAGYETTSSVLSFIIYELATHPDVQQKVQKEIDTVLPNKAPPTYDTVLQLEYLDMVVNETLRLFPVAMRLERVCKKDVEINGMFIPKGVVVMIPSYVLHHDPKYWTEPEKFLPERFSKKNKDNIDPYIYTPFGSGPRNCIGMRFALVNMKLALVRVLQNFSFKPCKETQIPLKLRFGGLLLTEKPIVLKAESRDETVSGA
Sequence of Hypoxia-inducible factor 1-alpha (Homo sapiens) (Q16665 whole entry, looked up): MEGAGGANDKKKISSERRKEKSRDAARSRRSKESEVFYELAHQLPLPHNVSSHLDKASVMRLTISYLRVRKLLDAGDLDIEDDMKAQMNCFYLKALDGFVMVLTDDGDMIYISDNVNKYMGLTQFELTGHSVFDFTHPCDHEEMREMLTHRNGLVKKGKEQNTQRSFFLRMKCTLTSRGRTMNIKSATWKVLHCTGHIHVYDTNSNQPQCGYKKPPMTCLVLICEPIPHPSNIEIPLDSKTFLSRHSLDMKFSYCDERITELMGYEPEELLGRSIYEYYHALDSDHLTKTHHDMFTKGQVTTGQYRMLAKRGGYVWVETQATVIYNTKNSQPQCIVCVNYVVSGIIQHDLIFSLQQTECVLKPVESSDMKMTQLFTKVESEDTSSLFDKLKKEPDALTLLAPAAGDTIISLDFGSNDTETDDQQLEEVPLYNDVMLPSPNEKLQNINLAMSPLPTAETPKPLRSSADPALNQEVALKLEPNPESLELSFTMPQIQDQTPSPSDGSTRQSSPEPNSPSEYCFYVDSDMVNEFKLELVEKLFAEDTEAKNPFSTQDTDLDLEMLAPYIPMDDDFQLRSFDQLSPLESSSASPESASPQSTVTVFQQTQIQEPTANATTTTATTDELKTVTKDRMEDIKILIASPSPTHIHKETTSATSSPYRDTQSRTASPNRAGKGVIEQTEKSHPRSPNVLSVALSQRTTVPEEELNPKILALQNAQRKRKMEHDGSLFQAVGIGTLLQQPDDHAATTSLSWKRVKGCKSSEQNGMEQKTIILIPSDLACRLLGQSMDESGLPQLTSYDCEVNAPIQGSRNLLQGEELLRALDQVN

CN(C)C=O
inactive: all assays above

CCC(C)(C)C1CCC(O)CC1 (centres undefined)
inactive: all assays above

COc1ccc([N+](=O)[O-])cc1N
inactive: all assays above

CCCOC(=O)c1ccc(O)cc1
not listed: [5]
inactive: all other assays above

CCCCCCC(=O)O
inactive: all assays above
